DT40 TDP1 no CPT – qHTS for Inhibitors of human tyrosyl-DNA phosphodiesterase 1 (TDP1): qHTS in cells in absence of CPT; Potency, µM (doses to about 46.2 µM), for the others: at the highest dose activity change, negative = growth inhibition, actives largely listed as inhibitors; DT40 Tdp1-/- hTDP1 cells, no CPT, ATP luminescence, 48 h; actives 15% (n = 420,000); AID 686978, 2013; further: potency means the concentration at half of the fitted maximal effect; nearly all actives have a fitted effect of over 55% in size
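A cellular qHTS used chicken DT40 cells lacking endogenous Tdp1 but carrying stably transfected human TDP1. Compounds were applied without camptothecin, and cell growth kinetics were judged by ATP-dependent luminescence after ≥48 hr.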
TDP1 cell CPT – growth inhibition of DT40 Tdp1-/-;hTDP1 cells with camptothecin (screen for TDP1 inhibitors); chicken DT40 Tdp1-/-;hTDP1 cells + 20 nM CPT, ATP luminescence, 48 h; Potency, µM (highest dose often 46.2 µM), inactives show at the highest dose activity change, negative = growth inhibition, usual class: inhibitors; actives 12% (n = 420,000); AID 686979; further: potency means the concentration at half of the fitted maximal effect; nearly all actives have a fitted effect of over 55% in size
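Chicken DT40 Tdp1-/- cells complemented with human TDP1, 400 cells/well, exposed to compounds plus 20 nM camptothecin for at least 48 h at 37 C; viability read as ATP content by CellTiter-Glo luminescence.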
HT1080NT lethal – kills 2HG-producing HT-1080-NT fibrosarcoma cells; Potency, µM (top dose mostly 46.1 µM), for inactives: top-dose activity, negative = less viability, actives largely listed as cytotoxic; HT-1080-NT fibrosarcoma viability, CellTiter-Glo ATP luminescence, 48 h; actives 1.6% (n = 360,000);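 further: NT is the 2HG producing partner of a matched IDH1 knockdown line; potency means the concentration at half of the fitted maximal effect; 0% = DMSO-treated cells and -100% = media-only wells without cells; nearly all actives have a fitted effect of over 55% in size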
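Viability of the 2HG-overproducing fibrosarcoma line after 48 hours of compound exposure at 37 degrees C was determined by luminescence with CellTiter-Glo, and concentration-effect curves were then fitted and categorized.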
IL1B secr inh – inhibitors of inflammasome signaling (IL-1 beta secretion) | THP-1 LPS/ATP IL-1B secretion, AlphaLISA, 16 h; active compounds read low | activity change, % at 57.5 µM | actives 4.7% (n = 360,000) | AID 743279; in the data active means activity change below about -50%; inconclusive means mostly about -30% to -49%
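THP-1 cells pretreated 1 hr with compounds (up to 57.5 uM final), then stimulated with LPS (250 ng/mL final) plus ATP (1.25 mM final); secreted IL-1B measured by AlphaLISA after 16 hr, decreased signal indicating inhibition.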
ELG1 DNA repair – ELG1-dependent DNA repair inhibition. HEK293T ELG1-luciferase reporter, luminescence, 16 h; DNA damage induced by 5-fluorouridine. Potency, µM (titrated, usually from 46.1 µM), inactives show at the highest dose activity change, negative = inhibition, usual class: inhibitors. actives 2.3% (n = 330,000); further: potency means the concentration at half of the fitted maximal effect; nearly all actives have a fitted effect of over 55% in size
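Quantitative HTS, concentration-response format. 2,000 cells/well co-treated with 5-fluorouridine and compound, 16 hr in 5% CO2 at 37 °C; ONE-Glo luminescence read after 30 min.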
HT1080 IDH1KD tx – HT-1080 IDH1 knockdown cell toxicity (counter line) | Potency, µM (top dose mostly 46.1 µM), for the others: at the highest dose activity, negative = toxicity, usual class: cytotoxic | actives 2% (n = 360,000) | AID 686971 | HT-1080 IDH1 knockdown viability, ATP luminescence, 48 h;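 further: potency means the concentration at half of the fitted maximal effect; 0% = DMSO wells and -100% = cell-free medium wells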
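Viability of IDH1-knockdown HT-1080 fibrosarcoma cells was assessed by CellTiter-Glo after 48 h at 37 °C with titrated compound; concentration-effect curves were classified by fit quality and response size.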
An asterisk follows results filed as active; ? = inconclusive; . = not tested or not shown; [ ] = remark or other dose. Shown are actives, neighbours in structure and some others; about 19% of the full set was active somewhere. Unless noted, the call rests on the fitted dose curve; in most records, active means well fitted curve in the direction sought with a large enough effect; inconclusive means small, poorly fitted or top-dose-only effect, or another doubt; inactive means no such curve, though single readings can be large; an effect the other way counts as inactive or inconclusive. Unless noted, on the % scale 0 is the no-effect control and ±100 the full control effect.

SMILES	DT40 TDP1 no CPT	TDP1 cell CPT	HT1080NT lethal	IL1B secr inh	ELG1 DNA repair	HT1080 IDH1KD tx
C#CCSc1nnc(CSc2nc3ccccc3s2)n1-c1ccccc1	18.4µM*	?	-6.8%	?	?	-19.1%
CCCN1CNc2c(c(=O)[nH]c(=S)n2CCc2cccs2)C1	-13.4%	-25.8%	19.0%	.	.	23.8%
COc1cc(NC(=O)NCCn2nnc3cc(S(=O)(=O)N(C)C)ccc32)cc(OC)c1OC	2.8%	-14.8%	.	.	.	.
Cc1ccc(NCC(=O)Nc2ccc(Br)cc2)cc1F	-36.0%	-17.0%	8.0%	-8.1	21.1%	12.6%
Cc1ccccc1-c1cc(C(=O)Nc2sc(C(=O)OC(C)C)c(C)c2C#N)c2ccccc2n1	20.6µM*	23.1µM*	?	-26.6	23.1µM*	?
CCCn1nc(NS(=O)(=O)c2cccc3nonc23)c2cc3ccccc3nc21	11.5%	-18.7%	-10.3%	-29.3	-3.7%	-15.0%
CCOC(=O)N1CCN(CC(O)COc2ccccc2C(C)(C)C)CC1 (centres undefined)	18.4µM*	?	-3.6%	1.3	-2.0%	-3.7%
Cc1c(CC(=O)NCCCC(=O)O)c(=O)oc2cc3c(cc12)CCC(C)(C)O3	?	?	?	0.0	?	22.7%
CN(CCOc1ccccc1)C(=O)c1cc(S(=O)(=O)N2CCOCC2)c(Cl)cc1Cl	?	18.4µM*	-10.9%	-8.4	.	-14.5%
CC(NC(=O)C1CCN(CCOc2ccc(Cl)cc2)CC1)c1cccc2ccccc12 (centres undefined)	?	16.4µM*	?	?	.	?
O=C(CCCCn1c(=O)c2ccccc2n(Cc2ccc(F)cc2Cl)c1=O)NCc1ccco1	14.6µM*	18.4µM*	?	-16.9	?	?
O=C1CC(Sc2nnc(-c3ccccc3O)o2)C(=O)N1c1ccccc1 (centres undefined)	4.61µM*	4.61µM*	?	8.6	0.5%	4.47µM*
CCCCCCSc1ccc([C@H]2N[C@@](C)(C(=O)OC)[C@H]3C(=O)N(C)C(=O)[C@@H]23)cc1	-75.8%	20.6µM*	-18.3%	?	?	-22.0%
C=CCN1C(=O)C(C)(C)N(C(=O)c2cccc([N+](=O)[O-])c2)c2ccccc21	?	?	-16.2%	3.6	?	-12.8%
Cc1ccc(C)c(CN2C(=O)c3ccccc3S(=O)(=O)c3ccc(C(=O)N4CCN(Cc5ccccc5)CC4)cc32)c1	6.51µM*	6.51µM*	.	.	.	.
CC(C)N(Cc1nc(-c2ccccc2)no1)C(=O)c1ccc([N+](=O)[O-])cc1	5.17µM*	4.61µM*	-14.2%	-11.9	?	-8.2%
COc1ccc(CN2CCCC(n3cc(C(=O)NC4CCCC4)nn3)C2)c(O)c1 (centres undefined)	-23.8%	?	.	.	.	.
COc1cccc2sc(N(Cc3cccnc3)C(=O)c3ccco3)nc12	?	16.4µM*	.	.	.	.
COC(=O)/C=C1\OCc2c(F)cccc21	-4.2%	-20.0%	15.1%	18.7	.	2.8%
CN(C)S(=O)(=O)c1ccc(C(=O)Nc2ccnn2C2CCCCC2)cc1	16.4µM*	?	-9.6%	10.7	25.9µM*	-6.1%
Cc1ncc2c(c1CNS(=O)(=O)N(C)C)CCN(C(=O)/C=C/c1cccc(F)c1)C2	-18.4%	-12.4%[9.04 µM]	.	.	.	.
CCO[C@@H]1OC(C(=O)Nc2ccccc2)=C[C@H](C2CC2)[C@H]1CCCO	?	?	8.6%	6.1	13.4%	21.1%
CC1=C(N2CCOCC2)CCC1=O	-1.7%	-6.6%	-1.0%	15.0	.	0.0%
COc1ccc(-c2csc3nc(-c4ccc(F)cc4)oc(=O)c23)cc1	-23.4%	4.4%	.	.	.	.
CC(O)CNCCCOc1cccc(C(F)(F)F)c1 (centres undefined)	9.0%	2.3%	-18.2%	1.1	14.7%	-13.1%
SMILES	DT40 TDP1 no CPT	TDP1 cell CPT	HT1080NT lethal	IL1B secr inh	ELG1 DNA repair	HT1080 IDH1KD tx
CC(O)c1nc2ccccc2n1CCCOc1ccccc1 (centres undefined)	16.4µM*	?	-0.3%	63.2	-6.4%	-3.1%
CCN(c1ccccc1)S(=O)(=O)c1cc2c3c(c1)C(C)C(=O)N3CCC2 (centres undefined)	16.4µM*	18.4µM*	-2.0%	8.2	7.1%	2.7%
COc1ccc(CC(=O)N(C)CC(=O)Nc2ccc(F)cc2)cc1S(=O)(=O)N1CCOCC1	5.8%	-0.3%	6.2%	15.6	11.6%	0.9%
CCOC(=O)C1=NNC(C(=O)c2ccccc2)C1c1ccc(C)cc1 (centres undefined)	-22.3%	-15.2%	9.6%	7.4	-7.9%	1.1%
COc1ccc(C(CNC(=O)c2oc3ccccc3c2C)N2CCCCC2)cc1 (centres undefined)	23.1µM*	16.4µM*	.	.	.	.
COCCNC(=O)CCn1c(=O)c2cc(OC)c(OC)cc2n(CC(=O)Nc2ccc(Cl)cc2F)c1=O	-15.0%	7.3%	.	.	.	.
Cc1c2c(nc3ccccc13)OCC2	-23.2%	-12.2%	?	-2.7	16.8%	?
O=C(COc1ccccc1)N1CCN(c2ccccc2)CC1	1.4%	1.9%	8.3%	7.8	4.5%	16.3%
CCC(=O)Nc1cc2c3c(c1)CCN3C(=O)CC2	4.5%	17.0%	-0.4%	9.0	3.6%	0.8%
COc1cc(CNC(=O)c2cccc(COc3ccc(Cl)cc3)c2)cc(OC)c1	16.4µM*	?	-5.7%	-11.8	?	-12.7%
CCCS(=O)(=O)NC(=O)C1(C)CCN(C(=O)c2cc(-c3cccs3)oc2C)C1 (centres undefined)	9.1%	-28.5%	13.4%	1.6	.	14.5%
CC(=O)Nc1c(C)nn(-c2ccccc2)c1N1CCC(C(=O)NCc2cccc(Cl)c2)CC1	-19.7%	-10.9%	.	.	.	.
CCOC(=O)C1=C(N)N(c2ccccc2)C(=O)C1	16.4µM*	7.31µM*	13.7%	18.4	-0.2%	17.5%
CCc1cc2c(cc3c(=O)n(CC(=O)N4CCN(c5cccc(C)c5C)CC4)nc(CC)n32)s1	-24.1%	0.2%	.	.	.	.
Cc1nc(N2CCN(c3ccc(Cl)cc3)CC2)[nH]c(=O)c1C	-5.1%	-18.0%	0.1%	-7.6	1.0%	1.5%
O=C(COC(=O)c1n[nH]c2ccccc12)Nc1ccc(S(=O)(=O)N2CCCC2)cc1	20.6µM*	23.1µM*	-22.3%	-3.6	?	-25.3%
CCCOc1ccc(C(=O)CCNC(Cc2c[nH]c3ccccc23)C(=O)O)cc1 (centres undefined)	7.31µM*	4.61µM*	-6.5%	-8.6	15.2%	0.0%
Oc1ccc(/C=N/Nc2ccc(C(F)(F)F)cn2)cc1	-22.1%	?	?	-94.8*	?	?
CC(=O)N1c2ccc(S(=O)(=O)N3CCC(C(=O)Nc4cccc(Cl)c4)CC3)cc2CC1C (centres undefined)	2.06µM*	2.06µM*	-2.2%	14.5	?	?

Screening data as filed in PubChem BioAssay.
